Consider four compounds from PubChem BioAssay.

Test [1] in a line: yeast TOR pathway RPL19A-GFP modulators, primary screen, cell-based, S. cerevisiae, multiplex flow cytometry (AID 1862; in the data active means percent of DMSO control GFP below about 86%;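 further: lower values mimic rapamycin by blocking the RPL19A rise seen in DMSO cells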). Particulars: S. cerevisiae RPL19A-GFP strain, flow cytometry fluorescence, 3 h; at 10 µM; stronger effect = lower value.
Test [2] in a line: modulators of MEP2-GFP levels in yeast, primary screen, S. cerevisiae, multiplex flow cytometry (AID 1867;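 active means GFP response, as percent of the DMSO control, above the screen-wide mean plus 3 SD, about 139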;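 further: median GFP channel fluorescence of barcode-gated MEP2-GFP cells measured by flow cytometry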). The conditions noted are these: S. cerevisiae MEP2-GFP strain, 3 h, at 10 µM, stronger effect = higher value, 100% means same as DMSO wells.
Test [3] in a line: modulators of CIT2-GFP expression in yeast, primary screen, S. cerevisiae, GFP fusion, multiplex flow cytometry (AID 1870;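 active means percent response above a set limit, the screen-wide mean plus 3 SD, cut at about 130% in these data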;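 further: barcoded CIT2-GFP strain pooled with four other GFP strains with rapamycin as positive control; median GFP fluorescence per well over plate mean of DMSO wells so 100% = DMSO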). The conditions noted are these: 3 h, at 10 µM, stronger effect = higher value.
Test [4] is described as follows: modulators of LAP4-GFP expression in yeast, primary screen, S. cerevisiae, multiplex flow cytometry (AID 1873;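 active means GFP signal, as percent of the solvent control, above the screen mean plus 3 SD, about 149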). Particulars: 3 h, at 10 µM, stronger effect = higher value. In general terms: A flow cytometer gives signals particle by particle.
A short description of test [5]: modulators of AGP1-GFP expression in yeast TOR pathway, primary screen, cell-based, multiplex flow cytometry, S. cerevisiae (AID 1887;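 active means GFP signal above the screen-wide mean plus 3 SD, that is over about 124.5% of the solvent control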;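 further: AGP1-GFP fusion strain of S. cerevisiae within a five-strain barcoded multiplex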). The conditions noted are these: 3 h, at 10 µM, stronger effect = higher value.
A short description of test [6]: inhibitors of CD8+ T cell-vesicle binding, pilot screen, LFA-1/ICAM-1 modulator project, MLPCN validation set, flow cytometry (AID 2523;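 active means response below a set limit, under 55% cells CD8-positive and vesicle-bound, and CD8 cells' 90th-percentile brightness under 279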;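 on vesicle binding response: mean PE anti-B7-1 fluorescence of CD8+ cells relative to row control; 100% = QL9-loaded vesicles with DMSO vehicle in the same plate row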). The conditions noted are these: 2C mouse CD8+ T cells, at 7 µM, stronger effect = lower value; double positive events: measured here: CD8+/vesicle+ event percentage.
In test [7] the target is Integrin beta-1 (Homo sapiens) + Integrin alpha-4 (Homo sapiens) (UniProt P13612+P05556). Briefly: inhibition of HUTS-21 binding to VLA-4, pilot screen, VLA-4 allosteric modulator project, U937 cells, HUTS-21 mAb, flow cytometry, validation set (AID 2674;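 active means inhibition above 50%, about 3 SD of the validation set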;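 further: antibody binding induced by the VLA-4 ligand LDV present at three times its Kd; 0% = LDV ligand with antibody and no compound and 100% = antibody without LDV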). The conditions noted are these: HUTS-21 LIBS mAb binding, at 6.7 µM, stronger effect = higher value, binding induced by LDV ligand.
Sequence of Integrin beta-1 (Homo sapiens) + Integrin alpha-4 (Homo sapiens) (P05556 whole entry, looked up): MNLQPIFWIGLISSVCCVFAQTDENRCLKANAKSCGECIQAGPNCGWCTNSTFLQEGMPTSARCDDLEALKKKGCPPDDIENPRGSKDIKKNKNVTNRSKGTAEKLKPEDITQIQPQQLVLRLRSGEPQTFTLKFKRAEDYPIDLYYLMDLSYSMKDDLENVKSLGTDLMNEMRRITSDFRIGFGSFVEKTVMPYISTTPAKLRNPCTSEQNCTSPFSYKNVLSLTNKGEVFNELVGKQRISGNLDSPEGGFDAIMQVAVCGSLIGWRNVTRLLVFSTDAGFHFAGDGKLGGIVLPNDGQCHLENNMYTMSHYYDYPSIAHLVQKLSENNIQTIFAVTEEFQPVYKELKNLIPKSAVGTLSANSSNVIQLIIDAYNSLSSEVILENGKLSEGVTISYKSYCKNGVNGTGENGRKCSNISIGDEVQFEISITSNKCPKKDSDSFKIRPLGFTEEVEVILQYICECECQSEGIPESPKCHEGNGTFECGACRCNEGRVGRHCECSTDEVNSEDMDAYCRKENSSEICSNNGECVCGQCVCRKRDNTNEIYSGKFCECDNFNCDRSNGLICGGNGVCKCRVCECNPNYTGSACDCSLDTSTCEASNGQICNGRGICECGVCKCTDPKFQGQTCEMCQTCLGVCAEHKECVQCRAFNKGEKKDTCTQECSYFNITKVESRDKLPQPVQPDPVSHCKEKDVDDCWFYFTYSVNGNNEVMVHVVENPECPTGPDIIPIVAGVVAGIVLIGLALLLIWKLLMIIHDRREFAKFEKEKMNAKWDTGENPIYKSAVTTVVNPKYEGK
Sequence of Integrin beta-1 (Homo sapiens) + Integrin alpha-4 (Homo sapiens) (P13612 whole entry, looked up): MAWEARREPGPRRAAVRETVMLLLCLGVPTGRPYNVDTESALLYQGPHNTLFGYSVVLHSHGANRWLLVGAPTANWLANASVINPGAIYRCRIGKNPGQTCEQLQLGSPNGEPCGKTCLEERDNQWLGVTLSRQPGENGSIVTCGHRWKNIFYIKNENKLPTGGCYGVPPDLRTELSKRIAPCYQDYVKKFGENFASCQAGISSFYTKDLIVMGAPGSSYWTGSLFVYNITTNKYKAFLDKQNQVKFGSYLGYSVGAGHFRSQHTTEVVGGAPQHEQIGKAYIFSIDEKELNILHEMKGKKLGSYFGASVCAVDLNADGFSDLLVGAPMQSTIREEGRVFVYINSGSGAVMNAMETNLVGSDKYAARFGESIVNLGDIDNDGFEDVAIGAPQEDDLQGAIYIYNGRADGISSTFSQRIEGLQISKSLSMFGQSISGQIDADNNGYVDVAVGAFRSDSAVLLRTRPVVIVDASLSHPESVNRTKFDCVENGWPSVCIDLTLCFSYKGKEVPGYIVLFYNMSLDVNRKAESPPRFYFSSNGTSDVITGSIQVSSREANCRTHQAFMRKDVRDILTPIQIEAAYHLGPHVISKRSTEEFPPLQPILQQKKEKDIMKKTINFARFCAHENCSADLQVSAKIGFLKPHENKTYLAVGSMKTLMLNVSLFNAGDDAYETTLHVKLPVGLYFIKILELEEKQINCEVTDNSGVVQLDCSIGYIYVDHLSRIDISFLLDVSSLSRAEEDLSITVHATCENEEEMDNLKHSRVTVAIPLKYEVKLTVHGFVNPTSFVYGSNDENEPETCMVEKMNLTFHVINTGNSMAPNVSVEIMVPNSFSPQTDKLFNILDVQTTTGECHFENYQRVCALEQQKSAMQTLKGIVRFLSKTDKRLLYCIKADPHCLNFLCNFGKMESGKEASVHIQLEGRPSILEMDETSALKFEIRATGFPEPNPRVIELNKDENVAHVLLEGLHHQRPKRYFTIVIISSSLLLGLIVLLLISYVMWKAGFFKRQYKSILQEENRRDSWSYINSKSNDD

Test [8] is described as follows: superoxide lowering in aged yeast cells, pilot screen, validation compound set (AID 2706;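 active means superoxide response below 65% of plate, a cut near 3 SD across the whole screen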;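 further: yeast exposed to compound for one week at 30 degrees C before staining; 100% = mean of all compound wells on the same plate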). The conditions noted are these: S. cerevisiae aging, superoxide DHE fluorescence; at 10 µM; stronger effect = lower value.
In test [9] the target is Beta-adrenergic receptor kinase 1 (Homo sapiens) (UniProt P25098). Briefly: GRK2 binders displacing RNA aptamer, biochemical, validation, human GRK2, bead flow cytometry (AID 488806;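 active means aptamer binding inhibition above 30%, about 3 SD of noise from non-fluorescent compounds; inactive means inhibition at or below 30%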). Particulars: bead-bound GRK2, FAM-aptamer displacement, at 10 µM, stronger effect = higher value.
Sequence of Beta-adrenergic receptor kinase 1 (Homo sapiens) (P25098 whole entry, looked up): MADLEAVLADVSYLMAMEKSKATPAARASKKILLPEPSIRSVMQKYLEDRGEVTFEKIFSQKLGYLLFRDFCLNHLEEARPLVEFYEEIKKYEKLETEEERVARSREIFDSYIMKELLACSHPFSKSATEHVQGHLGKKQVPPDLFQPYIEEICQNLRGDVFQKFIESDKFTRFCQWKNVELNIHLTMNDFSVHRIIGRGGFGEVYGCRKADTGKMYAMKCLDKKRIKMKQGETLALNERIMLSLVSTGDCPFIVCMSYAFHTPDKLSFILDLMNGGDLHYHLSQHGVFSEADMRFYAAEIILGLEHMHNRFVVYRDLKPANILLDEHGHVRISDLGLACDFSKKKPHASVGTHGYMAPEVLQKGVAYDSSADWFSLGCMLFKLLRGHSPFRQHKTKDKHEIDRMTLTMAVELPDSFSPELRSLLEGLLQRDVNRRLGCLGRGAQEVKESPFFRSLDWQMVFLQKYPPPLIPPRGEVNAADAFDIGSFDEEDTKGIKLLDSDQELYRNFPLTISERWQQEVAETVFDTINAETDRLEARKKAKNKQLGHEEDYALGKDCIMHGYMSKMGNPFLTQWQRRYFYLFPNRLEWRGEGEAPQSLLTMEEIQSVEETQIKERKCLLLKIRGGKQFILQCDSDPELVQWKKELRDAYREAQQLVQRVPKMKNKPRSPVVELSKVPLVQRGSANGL
Test [10] has as its target Beta-2 adrenergic receptor (Homo sapiens) (UniProt P07550). Briefly: beta2AR agonists driving receptor internalization, pilot screen, cell-based, FAP fluorogen, flow cytometry, validation set (AID 504459;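 active means percent response above 42, roughly 3 SD of non-fluorescent test compounds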;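 further: agonist-driven loss of surface beta2AR via internalization measured by FAP dye flow cytometry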). The conditions noted are these: Am2.2-beta2AR cells, FAP surface receptor flow cytometry; at 10 µM; stronger effect = higher value.
Test [11] deals with AP-2 complex subunit beta (Homo sapiens) (UniProt P63010). Briefly: inhibitors of arrestin peptide binding to AP2, pilot screen, biochemical, validation set, GST-AP2 beads, flow cytometry (AID 504541;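 active means inhibition above 54%, about 3 SD of non-fluorescent compounds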;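 further: AP2 carries R879A mutation and is captured from E. coli lysate; bead-bound FITC arrestin peptide fluorescence measuring arrestin peptide binding to AP2; 0% = DMSO wells and 100% = excess unlabeled arrestin peptide control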). The conditions noted are these: FITC arrestin peptide, at 10 µM, stronger effect = higher value, AP2 beta2 appendage fragment, R879A mutant.
Sequence of AP-2 complex subunit beta (Homo sapiens) (P63010 whole entry, looked up, the tested form may be a part, one chain of several): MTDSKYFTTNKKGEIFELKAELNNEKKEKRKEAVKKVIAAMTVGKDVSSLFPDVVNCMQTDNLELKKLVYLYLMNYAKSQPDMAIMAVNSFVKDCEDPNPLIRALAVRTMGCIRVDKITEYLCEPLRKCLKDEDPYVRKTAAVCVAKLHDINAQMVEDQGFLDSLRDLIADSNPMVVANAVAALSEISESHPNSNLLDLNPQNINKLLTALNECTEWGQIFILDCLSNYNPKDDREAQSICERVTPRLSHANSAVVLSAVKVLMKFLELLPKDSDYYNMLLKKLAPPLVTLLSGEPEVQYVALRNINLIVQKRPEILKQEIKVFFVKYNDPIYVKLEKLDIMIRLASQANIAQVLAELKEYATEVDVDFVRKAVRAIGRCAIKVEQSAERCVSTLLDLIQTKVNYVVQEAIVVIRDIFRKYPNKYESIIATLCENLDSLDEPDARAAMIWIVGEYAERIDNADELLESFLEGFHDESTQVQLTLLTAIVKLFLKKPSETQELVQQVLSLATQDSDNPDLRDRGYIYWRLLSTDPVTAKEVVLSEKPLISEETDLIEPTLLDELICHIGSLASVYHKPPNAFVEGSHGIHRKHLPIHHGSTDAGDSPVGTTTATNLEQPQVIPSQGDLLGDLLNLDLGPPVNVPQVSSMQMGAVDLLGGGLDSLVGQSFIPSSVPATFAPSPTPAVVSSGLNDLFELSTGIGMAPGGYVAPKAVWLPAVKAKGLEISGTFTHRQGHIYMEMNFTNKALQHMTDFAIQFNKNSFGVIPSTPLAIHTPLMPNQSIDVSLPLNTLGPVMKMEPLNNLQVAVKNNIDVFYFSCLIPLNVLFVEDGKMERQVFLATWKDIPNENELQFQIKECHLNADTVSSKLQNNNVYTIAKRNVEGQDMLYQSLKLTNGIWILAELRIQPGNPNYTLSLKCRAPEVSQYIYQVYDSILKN
The nature of test [12]: yeast V-ATPase proton transport modulators, S. cerevisiae, pHLuorin, HTS validation (AID 504600; in the data active means response above about 15%;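 further: plate controls were DMSO for no effect and reference compound for full effect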). Particulars: S. cerevisiae pHLuorin cytosolic pH, at 10 µM, stronger effect = higher value.
Test [13] concerns anti-desmoglein-3 scFv antibody binding to human DSG3. Briefly: inhibitors of anti-DSG3 scFv binding to DSG3, pilot screen, biochemical, validation compound set, bead-based, flow cytometry (AID 588368;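 active means binding below the plate cutoff, the plate median minus 3 SD, with a reading above zero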;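 further: signal is the median channel fluorescence of bead-bound GFP antibody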). Particulars: Protein G beads, DSG3-Fc, scFv-GFP binding, at 10 µM, stronger effect = lower value.
Test [14] is described as follows: inhibitors of fungal efflux pumps CDR1, CDR2, MDR1, pilot screen, validation compound set, multiplex, phenotypic (AID 588506;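 active means efflux inhibition above 0.42, the validation set average plus 4 SD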;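 further: Nile Red retained in cells so higher fluorescence means more efflux inhibition; 0 = negative control wells and 1 = enniatin B 25 µM full block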). The conditions noted are these: S. cerevisiae pump-expressing triplex, Nile Red efflux flow cytometry; at 10 µM; stronger effect = higher value; the pumps come from Candida albicans.
Test [15] concerns the target ATP-binding cassette sub-family B member 6 (Homo sapiens) (UniProt Q9NP58). Briefly: ABCB6 transporter inhibitors, pilot screen, K562-ABCB6 cells, flow cytometry, validation set (AID 588550;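 active means inhibition above the screen-wide mean plus 3 SD, about 51%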;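 further: 0% = DMSO wells and 100% = benzethonium chloride 70 µM positive control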). Particulars: K562-ABCB6 porphyrin accumulation, 1 h, at 10 µM, stronger effect = higher value.
Test [16] in a line: promoters of myeloid differentiation in arrested cells, primary screen, cell-based, GFP/MAC1 double positive, flow cytometry, validation set (AID 588685).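 Further: compound exposure lasts four days before antibody staining and flow analysis; 0% = DMSO wells and 100% = 5 µM fulvestrant positive control.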 The conditions noted are these: ER-HoxA9 marrow cells, stronger effect = higher value, normalized: vehicle 0, fulvestrant 100.

Inconclusive results are not listed. Calls of active or inactive are those of the source.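 How the source made its calls, unless noted: active means differentiation response of at least 50%, scaled between solvent and reference control, from cells with both markers; inactive means the rest.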

Sequence of ATP-binding cassette sub-family B member 6 (Homo sapiens) (Q9NP58 whole entry, looked up): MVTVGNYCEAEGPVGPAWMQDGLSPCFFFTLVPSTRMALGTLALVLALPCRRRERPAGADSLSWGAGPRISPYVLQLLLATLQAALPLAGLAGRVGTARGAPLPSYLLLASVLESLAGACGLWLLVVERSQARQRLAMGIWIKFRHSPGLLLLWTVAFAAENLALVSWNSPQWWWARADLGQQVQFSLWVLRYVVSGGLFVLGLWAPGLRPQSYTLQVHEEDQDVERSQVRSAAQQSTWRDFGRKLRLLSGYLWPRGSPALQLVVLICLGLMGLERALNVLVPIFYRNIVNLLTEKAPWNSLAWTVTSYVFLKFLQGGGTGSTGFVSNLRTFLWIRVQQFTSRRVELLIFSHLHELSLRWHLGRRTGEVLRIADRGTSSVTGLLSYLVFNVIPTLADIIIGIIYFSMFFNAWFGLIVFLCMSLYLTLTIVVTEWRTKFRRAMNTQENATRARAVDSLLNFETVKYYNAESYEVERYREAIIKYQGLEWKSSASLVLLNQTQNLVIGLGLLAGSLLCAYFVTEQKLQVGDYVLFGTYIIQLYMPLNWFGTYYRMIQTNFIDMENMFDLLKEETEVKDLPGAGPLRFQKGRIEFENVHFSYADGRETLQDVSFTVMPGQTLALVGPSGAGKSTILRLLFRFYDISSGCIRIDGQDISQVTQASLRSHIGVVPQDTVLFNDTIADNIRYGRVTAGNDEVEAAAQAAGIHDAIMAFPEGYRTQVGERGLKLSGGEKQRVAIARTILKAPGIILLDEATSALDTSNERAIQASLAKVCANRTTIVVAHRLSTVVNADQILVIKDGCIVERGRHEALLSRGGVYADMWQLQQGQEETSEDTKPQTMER
Sequence of Beta-2 adrenergic receptor (Homo sapiens) (P07550 whole entry, looked up): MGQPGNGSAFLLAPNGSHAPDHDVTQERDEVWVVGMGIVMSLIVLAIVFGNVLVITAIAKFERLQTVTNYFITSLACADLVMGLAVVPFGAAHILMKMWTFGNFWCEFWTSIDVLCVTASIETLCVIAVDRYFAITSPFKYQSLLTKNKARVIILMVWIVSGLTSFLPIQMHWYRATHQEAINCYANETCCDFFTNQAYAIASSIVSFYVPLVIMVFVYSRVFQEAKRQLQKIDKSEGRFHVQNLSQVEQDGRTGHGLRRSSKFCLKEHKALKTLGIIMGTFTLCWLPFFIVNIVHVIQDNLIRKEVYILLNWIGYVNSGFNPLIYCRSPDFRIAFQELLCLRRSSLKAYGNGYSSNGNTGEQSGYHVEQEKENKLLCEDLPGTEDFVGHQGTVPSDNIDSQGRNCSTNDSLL

`C[C@@H]1C[C@H](Nc2ccccc2)c2ccccc2N1C(=O)c1cccnc1`: the percent of DMSO control GFP in [1] was 103% (inactive). Moreover, the GFP response vs DMSO in test [2] was 103% (inactive); in test [4], 98.2% (inactive). The percent response of DMSO control in test [3] is 103% (inactive). Further, the GFP response, % of DMSO in test [5] is 101% (inactive). The compound further came in with a double positive events in [6] of 59.5%. For the same compound, in test [6], the vesicle binding response is 188% (inactive). The inhibition (in general, the relative decrease from the control value, in per cent) in test [7] is 3.67% (inactive); in test [11], 19.6% (inactive); in [15] it was 0% (inactive). Further, the superoxide response (% of plate) in [8] was 95.6% (inactive). For the same compound, the aptamer binding inhibition in test [9] is 4% (inactive). For the same compound, the response in [10] was 2.27% (inactive); in test [12], -5.05% (inactive). Also, in [13], the binding (% of control) is 102% (inactive). Besides, the efflux inhibition (fraction of control) in test [14] was 0.05 (inactive). Further, in test [16], the differentiation response is 29.6% (inactive).
For `Nc1nc2c(nc(SCc3ccccc3Br)n2C2OC(CO)C(O)C2O)c(=O)[nH]1` (stereo not drawn), in test [1], the percent of DMSO control GFP was 102% (inactive). Moreover, the figures for the GFP response vs DMSO in test [2] and in test [4] were 97.4% (inactive) and 108% (inactive), respectively. For the same compound, the percent response of DMSO control in test [3] is 101% (inactive). Also, the GFP response, % of DMSO in [5] was 101% (inactive). For the same compound, the double positive events in test [6] was 62.7%. Further, the vesicle binding response in test [6] is 50.1% (inactive). For the same compound, the inhibition in test [7] was -1.79% (inactive); in test [11], 26.3% (inactive); in test [15], 1% (inactive). The superoxide response (% of plate) in [8] is 94.9% (inactive). Moreover, in [9], the aptamer binding inhibition was 0% (inactive). The response in test [10] is 17.9% (inactive); in [12] it was -4.55% (inactive). For the same compound, the binding (% of control) in test [13] was 90.9% (inactive). Also, the efflux inhibition (fraction of control) in [14] was 0.12 (inactive). Further, the differentiation response in [16] was -23.2% (inactive).
For the compound `O=C(O)c1cc2cc(F)ccc2[nH]1`, the percent of DMSO control GFP in [1] was 101% (inactive). The GFP response vs DMSO is 101% (inactive) in test [2] and 98.6% (inactive) in test [4]. Moreover, the percent response of DMSO control in test [3] is 105% (inactive). Further, the GFP response, % of DMSO in test [5] is 102% (inactive). For the same compound, in [6], the double positive events is 64.7%. The vesicle binding response in [6] is 894% (inactive). Also, the inhibition in test [7] was -15% (inactive); in test [11] it was 8.62% (inactive); in [15] it was 14% (inactive). In [8], the superoxide response (% of plate) was 113% (inactive). Besides, in [9], the aptamer binding inhibition is 3% (inactive). For the same compound, the results for the response in test [10] and in test [12] were 0.15% (inactive) and 1.32% (inactive), respectively. Also, in test [13], the binding (% of control) was 97.2% (inactive). The efflux inhibition (fraction of control) in [14] is -0.14 (inactive). Moreover, the differentiation response in [16] is -1.71% (inactive).
For the compound `C/C(=N\NC(=O)c1ccccc1[N+](=O)[O-])c1ccc(Br)s1`, the percent of DMSO control GFP in test [1] is 98.4% (inactive). Besides, the GFP response vs DMSO is 107% (inactive) in test [2] and 100% (inactive) in test [4]. The percent response of DMSO control in test [3] is 107% (inactive). Further, the GFP response, % of DMSO in test [5] is 101% (inactive). Further, the double positive events in test [6] is 57.5%. In addition, the vesicle binding response in test [6] is 94.2% (inactive). For the same compound, the inhibition is 0.25% (inactive) in test [7], 7.49% (inactive) in [11] and -10% (inactive) in test [15]. Moreover, in test [8], the superoxide response (% of plate) is 97.9% (inactive). For the same compound, in test [9], the aptamer binding inhibition is 2% (inactive). Moreover, the response in [10] is -0.6% (inactive); in test [12], -4.2% (inactive). The binding (% of control) in [13] is 95.7% (inactive). The efflux inhibition (fraction of control) in test [14] is -0.235 (inactive). For the same compound, the differentiation response in test [16] is -4.57% (inactive).
